# According to the supplement of paper PMC4466140:
# How the values were obtained:
# Experiment in all cases: SPOT peptide array binding signal intensity (averaged, normalized) (arbitrary units (background-subtracted, floor 0; scale differs between SH3 domains)); higher = stronger binding of the SH3 domain to the peptide
# AgAbp1 = biological target: AgAbp1
# In short: (§1)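 To measure binding, SH3 domains from four yeast species were fused to GST, expressed in E. coli BL21(DE3) and purified on glutathione Sepharose. Each domain was incubated at 10 μg/ml overnight at 4°C on cellulose membranes with synthetic 15-mer peptides whose cysteines were replaced by serines. Anti-GST antibody, an HRP anti-mouse secondary and luminol were used for detection, and images were quantified with Genespotter. Reported binding signal is normalized, background-subtracted spot intensity averaged over replicates, in arbitrary units that differ between domains.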
# AgBbc1 = biological target: AgBbc1
# In short: as §1
# AgBem1-D1 = biological target: AgBem1-D1
# In short: as §1
# AgBzz1-D1 = biological target: AgBzz1-D1
# In short: as §1
# AgBzz1-D2 = biological target: AgBzz1-D2
# In short: as §1
# AgCyk3 = biological target: AgCyk3
# In short: as §1
# AgFus1 = biological target: AgFus1
# In short: as §1
# AgHof1 = biological target: AgHof1
# In short: as §1
# AgHse1 = biological target: AgHse1
# In short: as §1
# AgLsb1 = biological target: AgLsb1
# In short: as §1
# AgLsb4 = biological target: AgLsb4
# In short: as §1
# AgMyo5 = biological target: AgMyo5
# In short: as §1
# AgNbp2 = biological target: AgNbp2
# In short: as §1
# AgRvs167 = biological target: AgRvs167
# In short: as §1
# AgSho1 = biological target: AgSho1
# In short: as §1
# AgSla1-D1-D2 = biological target: AgSla1-D1-D2
# In short: as §1
# AgSla1-D3 = biological target: AgSla1-D3
# In short: as §1
# CaAbp1-D1 = biological target: CaAbp1-D1
# In short: as §1
# CaAbp1-D2 = biological target: CaAbp1-D2
# In short: as §1
# CaBbc1 = biological target: CaBbc1
# In short: as §1
# CaBem1-D1 = biological target: CaBem1-D1
# In short: as §1
# CaBzz1-D1 = biological target: CaBzz1-D1
# In short: as §1
# CaBzz1-D2 = biological target: CaBzz1-D2
# In short: as §1
# CaCyk3 = biological target: CaCyk3
# In short: as §1
# CaFus1 = biological target: CaFus1
# In short: as §1
# CaHof1 = biological target: CaHof1
# In short: as §1
# CaHse1 = biological target: CaHse1
# In short: as §1
# CaLsb1 = biological target: CaLsb1
# In short: as §1
# CaLsb4 = biological target: CaLsb4
# In short: as §1
# CaMyo5 = biological target: CaMyo5
# In short: as §1
# CaNbp2 = biological target: CaNbp2
# In short: as §1
# CaRvs167 = biological target: CaRvs167
# In short: as §1
# CaRvs167-3 = biological target: CaRvs167-3
# In short: as §1
# CaSho1 = biological target: CaSho1
# In short: as §1
# CaSla1-D1-D2 = biological target: CaSla1-D1-D2
# In short: as §1
# CaSla1-D3 = biological target: CaSla1-D3
# In short: as §1
# ScAbp1 = biological target: ScAbp1
# In short: as §1
# ScBbc1 = biological target: ScBbc1
# In short: as §1
# ScBem1-D1 = biological target: ScBem1-D1
# In short: as §1
# ScBzz1-D1 = biological target: ScBzz1-D1
# In short: as §1
# ScBzz1-D2 = biological target: ScBzz1-D2
# In short: as §1
# ScCyk3 = biological target: ScCyk3
# In short: as §1
# ScFus1 = biological target: ScFus1
# In short: as §1
# ScHof1 = biological target: ScHof1
# In short: as §1
# ScHse1 = biological target: ScHse1
# In short: as §1
# ScLsb1 = biological target: ScLsb1
# In short: as §1
# ScLsb2 = biological target: ScLsb2
# In short: as §1
# ScLsb3 = biological target: ScLsb3
# In short: as §1
# ScLsb4 = biological target: ScLsb4
# In short: as §1
# ScMyo3 = biological target: ScMyo3
# In short: as §1
# ScMyo5 = biological target: ScMyo5
# In short: as §1
# ScNbp2 = biological target: ScNbp2
# In short: as §1
# ScPex13 = biological target: ScPex13
# In short: as §1
# ScRvs167 = biological target: ScRvs167
# In short: as §1
# ScSho1 = biological target: ScSho1
# In short: as §1
# ScSla1-D1-D2 = biological target: ScSla1-D1-D2
# In short: as §1
# ScSla1-D3 = biological target: ScSla1-D3
# In short: as §1
# SpAbp1-D1 = biological target: SpAbp1-D1
# In short: as §1
# SpBbc1 = biological target: SpBbc1
# In short: as §1
# SpBzz1-D1 = biological target: SpBzz1-D1
# In short: as §1
# SpBzz1-D2 = biological target: SpBzz1-D2
# In short: as §1
# SpCyk3 = biological target: SpCyk3
# In short: as §1
# SpHof1 = biological target: SpHof1
# In short: as §1
# SpHof1-2 = biological target: SpHof1-2
# In short: as §1
# SpHof1-3 = biological target: SpHof1-3
# In short: as §1
# SpHse1 = biological target: SpHse1
# In short: as §1
# SpLsb1 = biological target: SpLsb1
# In short: as §1
# SpLsb4 = biological target: SpLsb4
# In short: as §1
# SpMyo1 = biological target: SpMyo1
# In short: as §1
# SpNbp2 = biological target: SpNbp2
# In short: as §1
# SpPex13 = biological target: SpPex13
# In short: as §1
# SpRvs167 = biological target: SpRvs167
# In short: as §1
# SpSla1-D1-D2 = biological target: SpSla1-D1-D2
# In short: as §1
# SpSla1-D3 = biological target: SpSla1-D3
# In short: as §1
binder,measurement,setting,value
RPKRRAPPPVPKKPS,SPOT peptide array binding signal intensity,AgAbp1,5860
same,SPOT peptide array binding signal intensity,AgBbc1,1090
same,SPOT peptide array binding signal intensity,AgBem1-D1,166
same,SPOT peptide array binding signal intensity,AgBzz1-D1,3720
same,SPOT peptide array binding signal intensity,AgBzz1-D2,825
same,SPOT peptide array binding signal intensity,AgCyk3,1
same,SPOT peptide array binding signal intensity,AgFus1,63.5
same,SPOT peptide array binding signal intensity,AgHof1,380
same,SPOT peptide array binding signal intensity,AgHse1,294
same,SPOT peptide array binding signal intensity,AgLsb1,1120
same,SPOT peptide array binding signal intensity,AgLsb4,313
same,SPOT peptide array binding signal intensity,AgMyo5,124
same,SPOT peptide array binding signal intensity,AgNbp2,4930
same,SPOT peptide array binding signal intensity,AgRvs167,191
same,SPOT peptide array binding signal intensity,AgSho1,650
same,SPOT peptide array binding signal intensity,AgSla1-D1-D2,274
same,SPOT peptide array binding signal intensity,AgSla1-D3,577
same,SPOT peptide array binding signal intensity,CaAbp1-D1,2320
same,SPOT peptide array binding signal intensity,CaAbp1-D2,4720
same,SPOT peptide array binding signal intensity,CaBbc1,1840
same,SPOT peptide array binding signal intensity,CaBem1-D1,78.5
same,SPOT peptide array binding signal intensity,CaBzz1-D1,7010
same,SPOT peptide array binding signal intensity,CaBzz1-D2,4680
same,SPOT peptide array binding signal intensity,CaCyk3,55
same,SPOT peptide array binding signal intensity,CaFus1,350
same,SPOT peptide array binding signal intensity,CaHof1,0.5
same,SPOT peptide array binding signal intensity,CaHse1,666
same,SPOT peptide array binding signal intensity,CaLsb1,≤ 0
same,SPOT peptide array binding signal intensity,CaLsb4,2700
same,SPOT peptide array binding signal intensity,CaMyo5,2.5
same,SPOT peptide array binding signal intensity,CaNbp2,3680
same,SPOT peptide array binding signal intensity,CaRvs167,127
same,SPOT peptide array binding signal intensity,CaRvs167-3,170
same,SPOT peptide array binding signal intensity,CaSho1,236
same,SPOT peptide array binding signal intensity,CaSla1-D1-D2,3850
same,SPOT peptide array binding signal intensity,CaSla1-D3,920
same,SPOT peptide array binding signal intensity,ScAbp1,3840
same,SPOT peptide array binding signal intensity,ScBbc1,835
same,SPOT peptide array binding signal intensity,ScBem1-D1,69
same,SPOT peptide array binding signal intensity,ScBzz1-D1,1610
same,SPOT peptide array binding signal intensity,ScBzz1-D2,75.5
same,SPOT peptide array binding signal intensity,ScCyk3,17.5
same,SPOT peptide array binding signal intensity,ScFus1,42.5
same,SPOT peptide array binding signal intensity,ScHof1,0.5
same,SPOT peptide array binding signal intensity,ScHse1,432
same,SPOT peptide array binding signal intensity,ScLsb1,819
same,SPOT peptide array binding signal intensity,ScLsb2,796
same,SPOT peptide array binding signal intensity,ScLsb3,3720
same,SPOT peptide array binding signal intensity,ScLsb4,95
same,SPOT peptide array binding signal intensity,ScMyo3,705
same,SPOT peptide array binding signal intensity,ScMyo5,471
same,SPOT peptide array binding signal intensity,ScNbp2,5640
same,SPOT peptide array binding signal intensity,ScPex13,482
same,SPOT peptide array binding signal intensity,ScRvs167,1640
same,SPOT peptide array binding signal intensity,ScSho1,2030
same,SPOT peptide array binding signal intensity,ScSla1-D1-D2,3510
same,SPOT peptide array binding signal intensity,ScSla1-D3,896
same,SPOT peptide array binding signal intensity,SpAbp1-D1,3020
same,SPOT peptide array binding signal intensity,SpBbc1,115
same,SPOT peptide array binding signal intensity,SpBzz1-D1,1740
same,SPOT peptide array binding signal intensity,SpBzz1-D2,713
same,SPOT peptide array binding signal intensity,SpCyk3,4
same,SPOT peptide array binding signal intensity,SpHof1,374
same,SPOT peptide array binding signal intensity,SpHof1-2,43.2
same,SPOT peptide array binding signal intensity,SpHof1-3,972
same,SPOT peptide array binding signal intensity,SpHse1,221
same,SPOT peptide array binding signal intensity,SpLsb1,1830
same,SPOT peptide array binding signal intensity,SpLsb4,925
same,SPOT peptide array binding signal intensity,SpMyo1,687
same,SPOT peptide array binding signal intensity,SpNbp2,173
same,SPOT peptide array binding signal intensity,SpPex13,220
same,SPOT peptide array binding signal intensity,SpRvs167,1300
same,SPOT peptide array binding signal intensity,SpSla1-D1-D2,1490
same,SPOT peptide array binding signal intensity,SpSla1-D3,2
